# EBV LMP1 NFkB: EBV LMP1-driven NF-kappaB luciferase reporter inhibitors, primary screen, cell-based, luminescence, single point; LMP1-induced NF-kappaB luciferase reporter cells; inhibition, % at 12.5 µM; 0.69% of 350,000 active; in the data active = inhibition above about 41%;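 also: 0% = neutral control wells and 100% = reference inhibitor control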
# Peg3 promoter: Peg3 promoter-driven luciferase inhibitors, primary screen, cell-based, HeLa, luciferase luminescence; AID 588405, 2011; 1.7% of 360,000 active; HeLa PEG-Prom luciferase reporter, overnight; inhibition, % at 20 µM;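 active = inhibition of at least 50% at 20 µM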
# CF NFkB inh: inhibitors of PAF-induced NF-kB signaling, primary screen, cell-based, GFP fluorescence, uHTS; AID 588850, 2011; inhibition, % at 5 µM; KKLEB NF-kB-GFP reporter, GFP fluorescence overnight; 0.86% of 360,000 active;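 active = at least 50% inhibition at 5 µM, scaled per plate between neutral and stimulator controls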;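 also: PAF is a Pseudomonas aeruginosa culture filtrate used as stimulus; plate controls were PAF-stimulated DMSO wells for no effect and unstimulated DMSO wells for full effect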
# KKLEB tox: cytotoxicity in KKLEB CF airway cells, primary screen, cytotoxicity control for CF NF-kB inhibitor project, cell-based, uHTS, fluorescence assay plates | KKLEB CF airway cells viability, ATPlite luminescence, overnight; stronger effect = lower value; cells stimulated with P. aeruginosa culture filtrate | activity change (cytotoxicity), % at 5 µM | 0.36% of 360,000 active;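 active = corrected activity change at or below -50% at 5 µM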
# HIF-2a inh: HIF-2a reporter inhibitors, primary screen, luminescence, 786-0 RCC cells. 786-0 RCC cells HIF-2a reporter, luciferase luminescence, overnight. inhibition, % at 18.8 µM. 0.72% of 360,000 active;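 active = inhibition of the luminescence signal of 40% or more relative to plate controls, in a single-dose primary screen at 18.75 µM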
# MITF TRPM1 inh: inhibitors of MITF-dependent TRPM1 promoter reporter, primary screen, cell-based, SK-MEL-5, single point, luciferase | SK-MEL-5 TRPM1 promoter luciferase, 24 h | inhibition, % at 12.5 µM | 0.83% of 330,000 active;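 active = mean inhibition across replicates of 60% or more, whatever share of single replicates reaches that level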
# * marks the source's active call; other numbers are inactive results; nt = no result shown. An excerpt weighted towards active compounds, which were near 3% of everything screened.
SMILES,EBV LMP1 NFkB,Peg3 promoter,CF NFkB inh,KKLEB tox,HIF-2a inh,MITF TRPM1 inh
C[C@H](CO)N1C[C@H](C)[C@@H](CN(C)S(=O)(=O)c2cccs2)Oc2ccc(NC(=O)Nc3ccc(C(F)(F)F)cc3)cc2C1=O,-5,39,14,-17,17,7
COc1ccc(-n2c(C)cc(C(=O)CN3C(=O)c4ccccc4C3=O)c2C)cc1,-5,-37,9,8,-98,-18
COc1ccc(OC)c(NC(=O)C2(C)CCN2C(=O)C2(c3ccc(Cl)cc3)CCC2)c1 (stereo not drawn),nt,13,13,-8,-7,nt
C=CCN1C(c2ccccc2)=CS/C1=C(\C#N)c1nnc2n1CCCCC2,-14,10,3,-6,-4,6
COc1ccc(-c2nn(-c3ccccc3)cc2C(=O)n2nnc3ccccc32)cc1,-13,56*,30,-25,16,3
OC[C@@H]1CN(Cc2cccc(C(F)(F)F)c2)C[C@H](n2cnc3c(NCc4ccco4)ncnc32)O1,nt,10,-10,-1,7,nt
CC(=O)Oc1ccc2ccc3ccc(C(C)=O)cc3c2c1,-4,-12,-86,-6,7,-13
c1ccc(CN2CCC(Nc3nc(-c4cccs4)nc4ccccc34)CC2)cc1,-80,75*,5,-18,22,25
CN1CCN(c2ccc(-c3cc(NC=O)c4ncc(-c5ccc(F)c(Cl)c5)n4c3)cc2)CC1,nt,96*,-9,-12,-143,nt
COc1ccc(C(=O)Nc2nnc(SCC(=O)NC3CC3)s2)cc1,45*,-42,9,-2,-36,-5
O=C(O)CSc1ncnc2scc(-c3ccccc3)c12,0,-142,9,6,14,-7
O=C(COC(=O)c1ccc(F)c([N+](=O)[O-])c1)NC(=O)NCc1ccccc1,0,97*,21,-1,33,70*
Cc1ccc(S(=O)(=O)CCC(=O)OCC(=O)NC(=O)c2ccccc2)cc1,-1,-17,16,-4,4,-2
COCC(=O)OCC(=O)N1N=C(c2ccc(Cl)cc2)CC1c1ccco1 (stereo not drawn),1,-7,14,11,5,11
O=C(Nc1ccc(NC(=O)c2ccco2)nc1)c1ccco1,45*,-29,-10,9,-36,5
CCOC(=O)CSc1nnc(NC(=O)c2ccc3c(c2)OCO3)s1,4,33,-9,23,54*,5
O=C(N/N=C/c1cccc(F)c1)c1c(O)c2ccccc2[nH]c1=O,9,22,65*,-64*,-16,42
O=C(NCc1ccccc1)C(c1cc2ccccc2o1)n1c(=O)c(-c2cc3ccccc3[nH]2)nc2ccccc21 (stereo not drawn),nt,nt,nt,nt,-54,nt
O=S(=O)(/N=C(\c1ccc(F)cc1)N1CCOCC1)c1ccccc1,3,-4,-43,11,3,nt
N#Cc1ccc(CN(Nc2ccccc2)c2ccccc2)cc1,3,22,-48,4,-1,nt
O=C(COc1cccc(C(F)(F)F)c1)NNC(=O)c1ccc(=O)[nH]c1,72*,14,12,-2,4,-4
CCOC(=O)c1c(-c2ccccc2)csc1NC(=O)CCN1C(=O)c2ccccc2C1=O,3,1,3,0,7,-2
CN(C)c1ccc(-c2nc3cc(N)ccc3o2)cc1,37,-27,-10,-60*,-54,7
C[C@]12CC[C@@H]3c4ccc(O)cc4CC[C@H]3[C@@H]1CC[C@@H]2O,0,25,-7,27,-8,3
COC(=O)C1=C(C)N(Cc2ccccc2)C(=NCc2ccc(OC)cc2)N[C@H]1c1ccccc1,6,69*,-14,-2,6,3
SMILES,EBV LMP1 NFkB,Peg3 promoter,CF NFkB inh,KKLEB tox,HIF-2a inh,MITF TRPM1 inh
CC[C@]12C(=O)N(C)C[C@H]([C@@H]3C(=O)N(C)C(=O)[C@@H]31)N2C(=O)c1ccc(C(C)(C)C)cc1,-8,-10,0,-12,5,2
COc1ccc(C2/C=C\CN(C(=O)c3ccc(C)cc3)[C@H](Cc3ccccc3)C(=O)N2Cc2ccc(F)cc2)cc1 (stereo partly drawn),13,70*,-7,-8,-1,1
COc1ccc2c(c1)C(=O)N(c1ccccc1OC)C(=O)C2(C)C,-2,11,7,-8,13,17
CC[C@H](CO)Oc1cc(NCc2cccc(N)c2)c2ncn(C(C)C)c2c1,nt,nt,nt,nt,-13,nt
CC[n+]1c(/C=C/N(C)c2ccccc2)n(-c2ccccc2)c2ccc(-c3nc4ccccc4s3)cc21,51*,112*,92*,-95*,91*,91*
CCOc1ccc2nc3cc(N=Nc4ccc(N)nc4N)ccc3c(N)c2c1,-40,74*,-100,-2,11,73*
COc1cccc(/C=C2\SC(=S)N(CCC(=O)N3CCCCC3)C2=O)c1,-4,90*,48,7,46*,12
COc1ccc(OC)c(NC(=O)Nc2nc(C(N)CCc3ccccc3)cs2)c1 (stereo not drawn),nt,100*,24,-18,-23,nt
C/C(=N\NC(=O)c1cc(-c2cccs2)nc2ccccc12)c1ccccn1,72*,46,-39,-4,-6,88*
Cc1cc[n+](C2=C([O-])c3ccccc3C(=O)/C2=N\S(=O)(=O)c2cccs2)cc1C,5,-3,-25,10,7,28
COc1ccc2c(c1)C1(Nc3ccccc3-c3nc4ccccc4n31)C(=O)N2 (stereo not drawn),2,6,0,1,8,5
CCC/C=C/c1ccc(CN2C(CC(C)C)C(=O)N(Cc3cn(Cc4ccco4)nn3)CCS2(=O)=O)cc1 (stereo not drawn),-8,16,34,16,13,nt
N#Cc1c2ccc(O)cc2n2ccccc12,7,-64,71*,10,18,-1
O=C(CCCN1C(=O)/C(=C/c2ccc3c(c2)OCO3)SC1=S)Nc1cccc(C(=O)O)c1,28,28,3,-24,88*,10
CCCC(=O)OCC1CN(Cc2ccco2)S(=O)(=O)c2c(F)cccc2O1 (stereo not drawn),0,5,12,-14,-2,-5
CC(=O)Nc1ccc(NC(=O)c2cc(-c3cc(C)cc(C)c3O)n[nH]2)cc1,-10,-86,0,-1,-110,-29
Cc1ccccc1CN1C(=O)CN(S(C)(=O)=O)CC1(C)C(=O)NCc1ccccc1 (stereo not drawn),nt,nt,nt,nt,-2,nt
CCN1/C(=C/c2sc(-c3ccccc3C)c[n+]2C)Sc2ccccc21,23,38,34,-36,-76,86*
COc1ccc(/C=C/C(=O)Oc2ccc(/C=N/NC(=O)c3ccccc3)cc2)cc1OC,-7,-78,52*,-68*,-38,-2
